# “And” between values parts separate entries of the source, which are not always exact repeats. Identical values can stand only once. Inconclusive results are not listed. Entries that show only a call come without a potency. The source made the active and inactive calls. The call rests on the fitted dose curve; in most records, active means well fitted cell-killing curve with a large enough effect in the repeat runs; inconclusive means weak or mixed curves, or effect the other way; inactive means no such curve, though single readings can be large or run the other way.
# Assay: qHTS assay to identify small molecule antagonists of the vitamin D receptor (VDR) signaling pathway - cell viability counter screen (AID 743225); further: nearly all actives have a fitted effect of over 50% in size
# Settings: VDR-bla HEK293T viability, CellTiter-Glo luminescence, 16 h; series mostly up to 61 µM
# Procedure, shortened: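 Parallel cytotoxicity test: VDR-UAS-bla HEK 293T, 3 nM (final) 1-alpha,25-dihydroxyvitamin D3 with test compound, 16 h, 37C. Endpoint is CellTiter-Glo luminescence in the same wells.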
# Potency means the concentration at half of the fitted maximal effect.
row,Compound,Potency
1,CN(C)c1ccc(C(=O)c2ccc(N(C)C)cc2)cc1,inactive
2,CCN(N=O)C(N)=O,inactive
3,Cc1c(COC(=O)[C@@H]2[C@H](/C=C(\Cl)C(F)(F)F)C2(C)C)cccc1-c1ccccc1,inactive
4,CC(C)c1ccc(CO)cc1,inactive
5,O=[N+]([O-])c1c(Cl)c(Cl)c(Cl)c(Cl)c1Cl,inactive
6,CC(C)C(=O)OCC(C)(C)C(OC(=O)C(C)C)C(C)C (stereo not drawn),inactive
7,C#CCOS(=O)OC1CCCCC1Oc1ccc(C(C)(C)C)cc1 (stereo not drawn),38.9 µM (active)
8,CCOc1cc(C=O)ccc1O,inactive
9,COc1ccc(C(CN(C)C)C2(O)CCCCC2)cc1 (stereo not drawn),inactive
10,CCOP(=S)(OCC)O/N=C(\C#N)c1ccccc1,inactive
11,COC(=O)c1sccc1S(=O)(=O)NC(=O)Nc1nc(C)nc(OC)n1,inactive
12,NNC(=S)NN,inactive
13,CCOc1cc(Oc2ccc(C(F)(F)F)cc2Cl)ccc1[N+](=O)[O-],inactive
14,NCc1cccnc1,inactive
15,NC(=S)Nc1ccccc1,inactive
16,O=P(Oc1ccccc1)(Oc1ccccc1)Oc1ccccc1,inactive
17,Nc1c(Cl)cc([N+](=O)[O-])cc1Cl,inactive
18,CC(C)(c1cc(Cl)c(O)c(Cl)c1)c1cc(Cl)c(O)c(Cl)c1,inactive
19,CC(C)Oc1cc(-n2nc(C(C)(C)C)oc2=O)c(Cl)cc1Cl,13.8 µM (active)
20,CCCCCCOC(=O)c1ccccc1C(=O)OCCCCCC,inactive
21,O=Cc1ccco1,inactive
22,N[C@@H](Cc1ccc(N(CCCl)CCCl)cc1)C(=O)O,inactive
23,Oc1cc(Cl)ccc1Oc1ccc(Cl)cc1Cl,7.08 µM (active) and 23.9 µM (active)
